Laboratory results reported in ChEMBL document CHEMBL1201862, “PubChem BioAssay data set” (2004).
The whole screen tested about 400,000 compounds, of which about 2,100 (0.53%) were called active. Another 14% or so got no clear call; they are omitted. How the calls were made is not given here. For the sample, actives were picked, then their nearest neighbours and some compounds at random.

target: Ataxin-2 (Homo sapiens) (UniProt Q99700); assay: qHTS for Inhibitors of ATXN expression.; type: functional
Sequence (Q99700 whole entry): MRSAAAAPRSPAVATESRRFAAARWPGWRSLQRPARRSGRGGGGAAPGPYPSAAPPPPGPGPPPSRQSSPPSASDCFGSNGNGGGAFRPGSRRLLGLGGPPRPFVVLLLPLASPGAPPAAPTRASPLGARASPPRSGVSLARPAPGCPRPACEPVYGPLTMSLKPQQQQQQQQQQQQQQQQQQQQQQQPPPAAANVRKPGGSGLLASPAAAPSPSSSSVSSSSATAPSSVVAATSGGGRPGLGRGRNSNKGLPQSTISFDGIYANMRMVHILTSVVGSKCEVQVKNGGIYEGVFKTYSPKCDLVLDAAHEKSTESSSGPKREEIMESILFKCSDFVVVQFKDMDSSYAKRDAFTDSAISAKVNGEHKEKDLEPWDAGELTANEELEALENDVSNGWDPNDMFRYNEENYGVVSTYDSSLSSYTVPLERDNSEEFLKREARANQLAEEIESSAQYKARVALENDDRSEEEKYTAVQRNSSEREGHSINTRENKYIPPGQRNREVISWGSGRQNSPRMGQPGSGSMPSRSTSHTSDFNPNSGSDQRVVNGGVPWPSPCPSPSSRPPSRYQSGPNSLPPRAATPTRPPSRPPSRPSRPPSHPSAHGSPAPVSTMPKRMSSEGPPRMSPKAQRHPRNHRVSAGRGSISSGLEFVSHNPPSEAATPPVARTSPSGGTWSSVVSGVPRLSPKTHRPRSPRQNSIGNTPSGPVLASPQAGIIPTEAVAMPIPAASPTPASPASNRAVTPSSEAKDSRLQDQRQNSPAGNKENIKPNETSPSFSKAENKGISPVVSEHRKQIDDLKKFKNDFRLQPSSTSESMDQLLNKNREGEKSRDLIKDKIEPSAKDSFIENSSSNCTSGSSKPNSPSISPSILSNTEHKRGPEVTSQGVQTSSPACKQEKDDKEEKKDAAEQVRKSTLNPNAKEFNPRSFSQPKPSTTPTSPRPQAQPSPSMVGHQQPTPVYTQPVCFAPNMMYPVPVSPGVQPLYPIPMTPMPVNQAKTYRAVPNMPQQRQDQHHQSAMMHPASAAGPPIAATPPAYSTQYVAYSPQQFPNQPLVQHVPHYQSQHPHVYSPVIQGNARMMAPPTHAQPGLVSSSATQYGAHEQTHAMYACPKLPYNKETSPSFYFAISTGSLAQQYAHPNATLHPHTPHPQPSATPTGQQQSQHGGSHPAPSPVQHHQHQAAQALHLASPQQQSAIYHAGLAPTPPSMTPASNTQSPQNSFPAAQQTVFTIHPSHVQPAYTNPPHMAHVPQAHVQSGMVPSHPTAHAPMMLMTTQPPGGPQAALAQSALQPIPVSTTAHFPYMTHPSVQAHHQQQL

Structure (SMILES) | Potency
NNc1nc(-c2ccccc2)c2ccccc2n1 | inactive
CN1CCCC1CCNc1ccc2c(=O)c3ccccc3oc2c1 (stereo not given) | inactive
Oc1ccc(C[C@H]2CNCCN2CCc2cc(C(F)(F)F)cc(C(F)(F)F)c2)cc1 | 31.6 µM (active)
CC(C)(C)OC(=O)[C@H](Cc1ccccc1)NC(=O)c1[nH]cnc1C(=O)Nc1ccc(Cl)cc1 | 39.8 µM (active)
CC(C)(C)N(NS(=O)(=O)c1ccc(F)cc1)c1ccccc1 | inactive
CCSC1=NCCN1S(=O)(=O)c1ccc2ccccc2c1 | inactive
Cc1cc(C)cc(NC(=O)Nc2ccccc2N2CCCCC2)c1 | inactive
Cc1cccc(NC(=O)c2ccc(N(Cc3ccccc3)S(C)(=O)=O)cc2)c1 | 25.1 µM (active)
CC1CCC2C(=O)N(c3ccc(C(=O)Oc4cccc5cccnc45)cc3)C(=O)C2C1 (stereo not given) | inactive
COc1ccc(Nc2nc(Nc3ccc(OC)cc3OC)nc(N3CCN(C)CC3)n2)c(OC)c1 | inactive
Cc1ccc2nc(N3C(=O)C(O)=C(C(=O)c4ccc(C)o4)C3c3cccc(O)c3)sc2c1 (stereo not given) | inactive
O=C(Cc1nc2ccccc2nc1O)c1ccccc1 | inactive
C[C@]12c3[nH]c4ccc(Cl)cc4c3CCN1C(=O)[C@@H](CC(=O)NCc1cccc(C(F)(F)F)c1)C[C@@H]2C(=O)N1CCOCC1 | 20 µM (active)
N=C(N)Nc1nc(-c2ccccc2)c2ccccc2n1 | 1.41 µM (active)
CCCc1cc(=O)oc2c(C)c(O[C@@H]3O[C@H](CO)[C@@H](O)[C@H](O)[C@H]3O)ccc12 | inactive
COc1ccc(CN2C(=O)/C(=C\NNC(=O)c3cccnc3)c3ccccc3C2=O)cc1 | inactive
COC(=O)C1=CN(Cc2cccs2)C=C(C(=O)OC)C1c1cccc(O)c1 | inactive
Cc1nc(NN)c2c3c(sc2n1)COC(C)(C)C3 | inactive
Cc1ccc(Sc2c([N+](=O)[O-])c(=O)n(C)c3ccccc23)cc1 | 28.2 µM (active)
C=CCN(CC=C)CCOc1cccc(Oc2ccccc2)c1 | inactive
COc1ccccc1N=C(NS(=O)(=O)c1ccc(C)cc1)c1ccccc1 | inactive
COc1ccc(/C=c2\s/c(=C/C(=O)c3ccc(C)cc3)[nH]c2=O)cc1OC | inactive
COC(=O)C1=C(C)N(Cc2ccccc2)C(NCc2cc(OC)c(OC)c(OC)c2)=N[C@H]1c1ccc(Br)cc1 | 35.5 µM (active)
COc1ccc(C2CC(c3ccccc3)=NN2c2ccc(C(N)=O)cc2)cc1 (stereo not given) | inactive
Cc1cccc(COC[C@H](CC(C)C)N2CCN(C(=O)c3ccc(C(F)(F)F)cc3)CCC2=O)c1 | 35.5 µM (active)
CCOc1cc(/C=C2\C(=N)N3N=C(CC(=O)N4CCCCC4)SC3=NC2=O)ccc1O | inactive
COCCCn1/c(=N/C(C)=O)c(C#N)cc2c(=O)n3cccc(C)c3nc21 | inactive

Structure (SMILES) | Potency
CC1CN(c2ccc([N+](=O)[O-])c(NCCOc3ccc(Cl)cc3)c2)CC(C)N1 (stereo not given) | inactive
Cc1ccc(C(=O)N/C(=C\c2ccc(Br)cc2)c2n[nH]c(S)n2)cc1 | 25.1 µM (active)
CCOCCCNC(=O)c1c(N)n(-c2ccc3c(c2)OCO3)c2nc3ccccc3nc12 | inactive
COCCCn1c(=N)c(C(=O)NCc2cccnc2)cc2c(=O)n3cc(C)ccc3nc21 | inactive
Cn1sc2ccccc2c1=O | 28.2 µM (active)
COc1ccc2nc(-c3ccccc3)cc(C(=O)N3CCC3)c2c1 | inactive
CC1C(=O)N2CCCc3cc(NC(=O)CC(C)(C)C)cc1c32 (stereo not given) | inactive
OC(c1ccccc1)(c1ccccc1)C1CCN(CCCOc2cccc(OC(F)(F)F)c2)CC1 | 35.5 µM (active)
CN(C)CCNC(=O)c1cccc(-c2cnc3c(NC=O)cc(-c4ccc(F)cc4)cn23)c1 | 35.5 µM (active)
COc1ccc(Nc2c3c(nc4ccccc24)CCC3)cc1Cl | 28.2 µM (active)
Cc1ccccc1/C=N/Nc1ccnc2cc(Cl)ccc12 | 28.2 µM (active)
CCOC(=O)c1cccc(Nc2nc(C(=O)OCC)nc3ccccc23)c1 | 39.8 µM (active)
Cc1ccccc1OCC(=O)Nc1cccc(Cl)c1C | inactive
O=C1c2ccccc2C(=O)c2[nH]c(O)nc21 | 25.1 µM (active)
O=C(NNC(=O)NC1CCCCC1)NC1CCCCC1 | inactive
Cc1cc(C)c2c(N)c(C(=O)Nc3nccs3)sc2n1 | inactive
CCN1CCN(c2cc(C)c3cc(NC(=O)CCC(=O)Nc4ccc(OC)cc4OC)ccc3n2)CC1 | inactive
CCN(CC)C(=O)Cn1cc(C(=O)C(=O)N2CC=C(c3ccccc3)CC2)c2ccccc21 | inactive
Cc1cc(C)cc(NC2=C(c3ccccc3)C(=O)c3ccccc32)c1 | 20 µM (active)
Cc1ccccc1NC(=O)CN1C(=O)S/C(=C\c2ccc(-c3cccc(C(=O)O)c3C)o2)C1=O | inactive
COc1cccc(-c2cnc3c(NC(C)=O)cc(-c4cccc(NS(C)(=O)=O)c4)cn23)c1 | 28.2 µM (active)
COc1ccc(/C=C2\Oc3cc(OCC(=O)N4CCC(C(=O)O)CC4)ccc3C2=O)c(OC)c1 | inactive
C[N+](C)(C)CCC(=O)N1C/C(=C/c2ccccc2)C(=O)/C(=C\c2ccccc2)C1 | 8.44 µM (active)
COc1ccc(Nc2nc(N)c([N+](=O)[O-])c(NC3CCCCC3)n2)cc1 | 31.6 µM (active)
CCc1ccc(CNCc2c(C(=O)O)n(Cc3ccc(C)cc3)c3cc(C)ccc23)cc1 | 31.6 µM (active)
O=[N+]([O-])c1cccc(S(=O)(=O)NC2CC3CCC2C3)c1 (stereo not given) | inactive
Cc1cccn2c(=O)c3cc(C(=O)NCCCN4CCCC4=O)n(C)c3nc12 | inactive

Structure (SMILES) | Potency
CSc1ccc(CN(C)CC(=O)Nc2ccc(C)cc2Br)cc1 | inactive
CN(C)S(=O)(=O)c1ccc2[nH]cc(/C=C/c3nc4ccccc4c(=O)n3-c3ccccc3)c2c1 | inactive
Cc1cc(C)n(-c2nc(NCCCN(C)C)c3c4c(sc3n2)CCCC4)n1 | 25.1 µM (active)
Nc1cccc(N2C(=O)c3cccc4c(N)ccc(c34)C2=O)c1 | inactive
O=S(=O)(Nc1cccc(-c2nc3cccnc3s2)c1)c1ccc2c(c1)OCCO2 | inactive
CC(C)(C)c1cc(NC(=O)COC(=O)c2ccccc2)n(-c2ccccc2)n1 | inactive
CC1CC(=NNC(=O)C2COc3ccccc3O2)CC(C)(C)C1 (stereo not given) | inactive
COc1ccc(-c2cc(C(F)(F)F)n3nc(C(=O)NCCN4CCOCC4)cc3n2)cc1 | inactive
CCCCn1nc(NC(=O)COC)c2cc3cc(OC)ccc3nc21 | inactive
Oc1cc(NC2CCCCC2)nc(O)n1 | inactive
COc1ccc(-c2cc3ccc(OC(C)C(=O)O)cc3oc2=O)cc1 (stereo not given) | inactive
CCOC(=O)c1cc([N+](=O)[O-])cc([N+](=O)[O-])c1Sc1[nH]cnc2ncnc1-2 | 29.9 µM (active)
O=c1c2cc(NC(=S)N3CCC(N4CCCCC4)CC3)ccc2nc2n1CCCCC2 | inactive
Cc1cc(N2CCOCC2)n2ncc(-c3ccccc3Cl)c2n1 | inactive
O=C(Cc1cccs1)Nc1ccc(F)c(S(=O)(=O)N2CCOCC2)c1 | inactive
Cc1nc(C)c(C(=O)OCC(=O)Nc2ccccc2)s1 | inactive
O=C(Oc1cc(=O)oc2c1c(=O)n1c3c(cccc23)CC1)c1ccccc1 | inactive
CCOc1ccccc1NC(=O)CN1C(=O)COc2ccccc21 | inactive
Cc1ccc(NC(=O)CC2Nc3ccccc3NC2=O)cc1C (stereo not given) | inactive
CCCc1cnc(Nc2nc(C(N)Cc3ccc(C(F)(F)F)cc3)cs2)nc1 (stereo not given) | 22.4 µM (active)
C=CC[C@H](CC(=O)N(CCO)Cc1ccccc1)C(=O)N[C@H](COC(=O)[C@@H](CC=C)Cc1ccc(F)cc1)Cc1ccccc1 | 22.4 µM (active)
CN(C)CCNC(=O)C1CCN(Cc2cc3ccccc3n2Cc2ccccc2)CC1 | 28.2 µM (active)
CC(C)C(=O)NNC(=O)CSc1nnc(-c2ccccc2)c(-c2ccccc2)n1 | inactive
Cc1ccc(CNC(=O)C2CCN(c3nnc(N4CCCC4=O)s3)CC2)cc1 | inactive
CCCCn1c(N)c(N(CCOC)C(=O)CN2c3ccccc3CC2C)c(=O)[nH]c1=O (stereo not given) | inactive
O=C(O)/C=C/c1cn(-c2ccccc2)nc1-c1cccs1 | inactive
COc1cc2c(C#CCCCO)c(-c3ccc(C#N)cc3)oc(=O)c2cc1OC | inactive

Structure (SMILES) | Potency
COc1ccc(NC(=O)c2cc(-c3ccco3)on2)c(OC)c1 | inactive
CCOc1ccc(S(=O)(=O)Nc2cc(S(=O)(=O)N3CCOCC3)ccc2OC)cc1 | inactive
COC(=O)c1scc(C)c1S(=O)(=O)Nc1ccc(C)cc1 | inactive
CCOc1cccc2sc(NN)nc12 | inactive
O=C(NCc1cccc(F)c1)c1cccc2c1C(=O)c1ccc(N3CCC(Cc4ccccc4)CC3)cc1S2(=O)=O | inactive
C=CCn1cccc(/C=C/C(=O)c2ccc(C(C)(C)C)cc2)c1=S | 35.5 µM (active)
CCn1nc(NC(=O)c2ccccc2)c2cc3cccc(C)c3nc21 | inactive
O=C(CSc1ccccc1)N1CCN(C(=O)c2ccco2)CC1 | inactive
O=C(Cc1ccc(Cl)cc1)Nc1ccc(-c2nnc(-c3ccco3)o2)cc1 | 39.8 µM (active)
O=C(NCCCN1CCOCC1)c1cc2nc(-c3ccco3)cc(C(F)(F)F)n2n1 | inactive
O=C(O)c1cc2ccc(O)cc2oc1=O | inactive
CCCn1nc(NC(=O)C(C)(C)C)c2cc3cc(OC)ccc3nc21 | inactive
COc1ccc(CNC(=O)C[S+]([O-])Cc2nc(-c3ccc(C)cc3)oc2C)cc1 (stereo not given) | inactive
CC(C)C(NC(=O)C1CCCCC1)C(=O)NC1CCCC(C)C1C (stereo not given) | inactive
COc1ccc(-c2cc3ccc(O)cc3oc2=O)cc1OC | inactive
Cc1cccc2c3c([nH]c12)C(=O)CC(C)(C)S3 | inactive
CCOC(=O)c1c(NC(=O)Nc2ccc(C)cc2)sc2c1CCN(C)C2 | inactive
Cc1ccc(Nc2nc(N)nc(CSc3nc4ccccc4s3)n2)cc1 | 39.8 µM (active)
COCc1cc(C)nc2sc(C(=O)Nc3ccccc3C)c(N)c12 | inactive
O=C(Oc1c(-c2ccco2)oc2ccccc2c1=O)c1cccnc1 | inactive
Cc1c2c(n3c(nc4ccccc43)c1C#N)N(CCCN(C)C)CC2 | inactive
Cc1cccc(C)c1NC(=O)Cn1nnc(-c2ccc(N3CCOCC3)cc2)n1 | 39.8 µM (active)
CCOc1ccc(NC(=O)c2cc3ccccc3cc2O)cc1 | inactive
Cc1nn(Cc2ccccc2Cl)c(Cl)c1/C=C/C(=O)OCC(=O)NC1CCS(=O)(=O)C1 (stereo not given) | inactive
